The supplement of paper PMC10849652
Targets with a hit are over-represented here; the source holds about 7,900 in all. About 0.6% of all pairs of compound and target were hits. A number with no mark means an inactive call.

Legend:
Test in all cases: log2 fold change, soluble protein after heating vs DMSO (PISA); higher = thermal stabilisation; K562 cells, 10 uM, 30 min; active = over 0.2 and 3.5 SD of the protein, either way, in both replicates (recomputed)
saracatinib = compound: CN1CCN(CCOc2cc(OC3CCOCC3)c3c(Nc4c(Cl)ccc5c4OCO5)ncnc3c2)CC1 [saracatinib]
Outline: (§1)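 Quantification of soluble protein used TMTpro 16plex LC-MS/MS, with channel sums equalised. Samples were the supernatant after 21,000xg for 90 min of pooled aliquots from K562 cells (2×10^6 cells/mL) treated with 10 μM compound for 30 min, heated for 3 min over 48°C-58°C, and extracted in PBS with 0.5% NP-40 at 4°C. Values, from duplicates, describe thermal stability against control samples on a log2 fold-change scale.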

sotrastaurin = compound: CN1CCN(c2nc(C3=C(c4c[nH]c5ccccc45)C(=O)NC3=O)c3ccccc3n2)CC1 [sotrastaurin]
Outline: as §1

alvocidib = compound: CN1CC[C@H](c2c(O)cc(O)c3c(=O)cc(-c4ccccc4Cl)oc23)[C@H](O)C1 [alvocidib]
Outline: as §1

Tubastatin A = compound: CN1CCc2c(c3ccccc3n2Cc2ccc(C(=O)NO)cc2)C1 [Tubastatin A]
Outline: as §1

[1] = compound: CNC(=O)C1=CC=CC=C1NC2=NC(=NC=C2Cl)NC3=C(C=C(C=C3)N4CCOCC4)OC
Outline: as §1

defactinib = compound: CNC(=O)c1ccc(Nc2ncc(C(F)(F)F)c(NCc3nccnc3N(C)S(C)(=O)=O)n2)cc1 [defactinib]
Outline: as §1

rucaparib = compound: CNCc1ccc(-c2[nH]c3cc(F)cc4c3c2CCNC4=O)cc1 [rucaparib]
Outline: as §1

[2] = compound: CNc1nc(-c2ccc3c(N)n[nH]c3c2)cc(N2C[C@@H](C(=O)NC3CCCCC3)CC[C@H]2C)n1
Outline: as §1

encorafenib = compound: COC(=O)N[C@@H](C)CNc1nccc(-c2cn(C(C)C)nc2-c2cc(Cl)cc(NS(C)(=O)=O)c2F)n1 [encorafenib]
Outline: as §1

[3] = compound: COC(=O)[C@H](CCSC)NC(=O)C1=C(C=C(C=C1)NC[C@H](CS)N)C2=CC=CC=C2
Outline: as §1

[4] = compound: COC1=CC=C(C=C1)CN2C=CC3=C2C=C(C=C3)C(=O)NO
Outline: as §1

filanesib = compound: CON(C)C(=O)N1N=C(c2cc(F)ccc2F)S[C@@]1(CCCN)c1ccccc1 [filanesib]
Outline: as §1

zotarolimus = compound: CO[C@H]1C[C@@H]2CC[C@@H](C)[C@@](O)(O2)C(=O)C(=O)N2CCCC[C@H]2C(=O)O[C@H]([C@H](C)C[C@@H]2CC[C@H](n3cnnn3)[C@H](OC)C2)CC(=O)[C@H](C)/C=C(\C)[C@@H](O)[C@@H](OC)C(=O)[C@H](C)C[C@H](C)/C=C/C=C/C=C/1C [zotarolimus]
Outline: as §1

idasanutlin = compound: COc1cc(C(=O)O)ccc1NC(=O)[C@@H]1N[C@@H](CC(C)(C)C)[C@](C#N)(c2ccc(Cl)cc2F)[C@H]1c1cccc(Cl)c1F [idasanutlin]
Outline: as §1

alisertib = compound: COc1cc(Nc2ncc3c(n2)-c2ccc(Cl)cc2C(c2c(F)cccc2OC)=NC3)ccc1C(=O)O [alisertib]
Outline: as §1

[5] = compound: COc1cc2nc(-c3cc(F)ccc3O)nc(N[C@@H]3CNC[C@H]3C(C)(C)O)c2cc1OC
Outline: as §1

gefitinib = compound: COc1cc2ncnc(Nc3ccc(F)c(Cl)c3)c2cc1OCCCN1CCOCC1 [gefitinib]
Outline: as §1

[6] = compound: COc1cccc2cc(-c3nc([C@H]4CC[C@H](C(=O)O)CC4)n4ncnc(N)c34)[nH]c12
Outline: as §1

lapatinib = compound: CS(=O)(=O)CCNCc1ccc(-c2ccc3ncnc(Nc4ccc(OCc5cccc(F)c5)c(Cl)c4)c3c2)o1 [lapatinib]
Outline: as §1

pictilisib = compound: CS(=O)(=O)N1CCN(Cc2cc3nc(-c4cccc5[nH]ncc45)nc(N4CCOCC4)c3s2)CC1 [pictilisib]
Outline: as §1

Chain of UniProt P35227 (P35227 whole entry, looked up): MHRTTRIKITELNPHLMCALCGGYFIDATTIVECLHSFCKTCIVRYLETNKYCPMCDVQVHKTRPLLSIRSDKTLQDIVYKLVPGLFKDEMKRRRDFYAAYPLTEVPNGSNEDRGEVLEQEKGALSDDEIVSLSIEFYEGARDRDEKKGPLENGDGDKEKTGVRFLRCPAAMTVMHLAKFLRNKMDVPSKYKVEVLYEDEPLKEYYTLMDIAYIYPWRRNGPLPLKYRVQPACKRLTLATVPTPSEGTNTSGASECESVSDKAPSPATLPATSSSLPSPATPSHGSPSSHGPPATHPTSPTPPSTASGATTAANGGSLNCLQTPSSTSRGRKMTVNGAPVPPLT
Chain of UniProt Q9H0R6 (Q9H0R6 whole entry, looked up): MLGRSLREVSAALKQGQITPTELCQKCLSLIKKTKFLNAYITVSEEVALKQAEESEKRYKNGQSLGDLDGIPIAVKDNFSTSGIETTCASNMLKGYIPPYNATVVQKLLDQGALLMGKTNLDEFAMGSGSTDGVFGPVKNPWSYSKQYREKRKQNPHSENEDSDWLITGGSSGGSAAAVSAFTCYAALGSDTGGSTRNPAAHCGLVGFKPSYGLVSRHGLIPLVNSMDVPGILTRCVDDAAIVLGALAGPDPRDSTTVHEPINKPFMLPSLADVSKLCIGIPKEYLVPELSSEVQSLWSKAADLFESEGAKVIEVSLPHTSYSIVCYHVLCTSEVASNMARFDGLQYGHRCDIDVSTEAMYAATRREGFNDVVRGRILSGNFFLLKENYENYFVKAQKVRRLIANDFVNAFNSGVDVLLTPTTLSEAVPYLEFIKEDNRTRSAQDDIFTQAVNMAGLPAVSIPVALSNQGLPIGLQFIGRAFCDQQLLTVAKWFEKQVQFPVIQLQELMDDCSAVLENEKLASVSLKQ
Chain of UniProt Q29RF7 (Q29RF7 whole entry, looked up): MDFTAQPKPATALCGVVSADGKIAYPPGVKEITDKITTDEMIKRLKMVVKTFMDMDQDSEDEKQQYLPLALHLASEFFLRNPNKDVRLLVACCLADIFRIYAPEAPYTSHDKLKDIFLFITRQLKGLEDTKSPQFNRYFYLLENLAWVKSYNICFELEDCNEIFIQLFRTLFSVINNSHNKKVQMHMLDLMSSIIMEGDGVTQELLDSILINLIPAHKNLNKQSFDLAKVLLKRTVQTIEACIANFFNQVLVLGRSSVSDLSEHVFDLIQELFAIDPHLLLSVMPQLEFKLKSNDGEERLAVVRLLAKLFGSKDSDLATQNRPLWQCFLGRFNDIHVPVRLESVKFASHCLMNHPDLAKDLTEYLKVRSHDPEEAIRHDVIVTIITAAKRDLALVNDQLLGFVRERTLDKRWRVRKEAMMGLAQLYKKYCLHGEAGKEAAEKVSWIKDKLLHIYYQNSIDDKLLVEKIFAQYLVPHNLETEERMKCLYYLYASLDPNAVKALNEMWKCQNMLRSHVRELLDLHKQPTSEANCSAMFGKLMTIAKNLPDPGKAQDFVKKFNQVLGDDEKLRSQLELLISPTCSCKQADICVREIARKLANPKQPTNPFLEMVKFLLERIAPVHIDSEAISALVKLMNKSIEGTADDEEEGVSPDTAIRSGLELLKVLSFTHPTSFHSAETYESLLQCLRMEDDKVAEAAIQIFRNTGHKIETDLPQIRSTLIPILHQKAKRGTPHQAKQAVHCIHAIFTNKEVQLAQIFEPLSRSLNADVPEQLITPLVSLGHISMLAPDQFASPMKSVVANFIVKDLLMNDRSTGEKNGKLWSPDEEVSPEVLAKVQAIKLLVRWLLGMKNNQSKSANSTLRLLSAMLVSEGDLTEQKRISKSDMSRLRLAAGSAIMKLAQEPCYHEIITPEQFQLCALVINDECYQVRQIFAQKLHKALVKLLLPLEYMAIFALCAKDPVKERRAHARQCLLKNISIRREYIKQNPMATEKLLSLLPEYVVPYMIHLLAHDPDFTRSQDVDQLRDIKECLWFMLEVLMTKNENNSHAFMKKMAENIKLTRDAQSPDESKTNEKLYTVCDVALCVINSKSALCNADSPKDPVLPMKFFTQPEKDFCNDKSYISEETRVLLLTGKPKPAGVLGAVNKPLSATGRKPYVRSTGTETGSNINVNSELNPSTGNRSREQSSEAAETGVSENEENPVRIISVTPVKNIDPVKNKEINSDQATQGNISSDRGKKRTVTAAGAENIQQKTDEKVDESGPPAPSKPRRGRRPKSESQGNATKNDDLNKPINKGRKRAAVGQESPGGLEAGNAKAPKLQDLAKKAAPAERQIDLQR
Chain of UniProt Q00577 (Q00577 whole entry, looked up): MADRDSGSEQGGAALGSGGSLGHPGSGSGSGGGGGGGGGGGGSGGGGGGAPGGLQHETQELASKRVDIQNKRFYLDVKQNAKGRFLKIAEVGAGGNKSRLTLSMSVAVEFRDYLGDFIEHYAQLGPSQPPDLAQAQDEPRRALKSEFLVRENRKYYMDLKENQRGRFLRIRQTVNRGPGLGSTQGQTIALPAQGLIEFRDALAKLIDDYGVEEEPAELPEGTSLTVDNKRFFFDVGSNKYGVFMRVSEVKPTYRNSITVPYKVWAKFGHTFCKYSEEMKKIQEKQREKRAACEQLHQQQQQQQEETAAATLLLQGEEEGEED
Chain of UniProt O43741 (O43741 whole entry, looked up): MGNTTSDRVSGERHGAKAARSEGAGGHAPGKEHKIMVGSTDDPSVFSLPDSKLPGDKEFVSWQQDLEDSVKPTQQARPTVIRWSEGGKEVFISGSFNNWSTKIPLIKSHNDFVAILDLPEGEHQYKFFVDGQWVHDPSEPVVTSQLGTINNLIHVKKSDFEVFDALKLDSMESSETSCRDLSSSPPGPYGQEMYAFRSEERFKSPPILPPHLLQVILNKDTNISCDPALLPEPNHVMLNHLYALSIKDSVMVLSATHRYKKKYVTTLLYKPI
Chain of UniProt Q9UHX1 (Q9UHX1 whole entry, looked up): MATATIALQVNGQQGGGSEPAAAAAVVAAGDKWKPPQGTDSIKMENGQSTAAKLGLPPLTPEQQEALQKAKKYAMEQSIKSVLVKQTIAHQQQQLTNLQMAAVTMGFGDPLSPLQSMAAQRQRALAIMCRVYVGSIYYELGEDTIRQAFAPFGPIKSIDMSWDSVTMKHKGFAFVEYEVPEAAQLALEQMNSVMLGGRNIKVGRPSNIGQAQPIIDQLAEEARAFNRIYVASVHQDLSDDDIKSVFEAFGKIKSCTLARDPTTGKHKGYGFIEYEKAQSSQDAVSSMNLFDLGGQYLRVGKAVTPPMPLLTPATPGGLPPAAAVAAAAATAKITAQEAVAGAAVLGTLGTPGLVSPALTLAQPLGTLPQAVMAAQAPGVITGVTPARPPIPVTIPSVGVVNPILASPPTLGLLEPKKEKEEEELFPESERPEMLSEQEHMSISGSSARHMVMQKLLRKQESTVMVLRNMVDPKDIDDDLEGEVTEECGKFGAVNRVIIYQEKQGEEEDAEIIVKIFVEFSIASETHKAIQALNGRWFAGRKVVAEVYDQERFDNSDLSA
Chain of UniProt Q9Y244 (Q9Y244 whole entry, looked up): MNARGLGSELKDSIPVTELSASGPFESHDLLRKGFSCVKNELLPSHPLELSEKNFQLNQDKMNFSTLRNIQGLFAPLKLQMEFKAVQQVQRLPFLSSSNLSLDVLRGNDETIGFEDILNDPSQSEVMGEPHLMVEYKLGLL
Chain of UniProt P62333 (P62333 whole entry, looked up): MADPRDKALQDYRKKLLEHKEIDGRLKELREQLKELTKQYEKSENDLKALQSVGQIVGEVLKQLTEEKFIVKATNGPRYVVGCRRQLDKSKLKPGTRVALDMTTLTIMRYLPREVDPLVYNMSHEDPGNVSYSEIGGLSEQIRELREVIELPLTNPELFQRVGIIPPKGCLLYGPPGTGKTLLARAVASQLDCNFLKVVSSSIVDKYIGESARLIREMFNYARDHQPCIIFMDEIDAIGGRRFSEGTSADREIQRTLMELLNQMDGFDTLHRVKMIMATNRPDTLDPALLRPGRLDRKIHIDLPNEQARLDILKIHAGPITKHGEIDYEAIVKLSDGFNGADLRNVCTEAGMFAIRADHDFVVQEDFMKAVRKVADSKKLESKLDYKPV
Chain of UniProt Q92968 (Q92968 whole entry, looked up): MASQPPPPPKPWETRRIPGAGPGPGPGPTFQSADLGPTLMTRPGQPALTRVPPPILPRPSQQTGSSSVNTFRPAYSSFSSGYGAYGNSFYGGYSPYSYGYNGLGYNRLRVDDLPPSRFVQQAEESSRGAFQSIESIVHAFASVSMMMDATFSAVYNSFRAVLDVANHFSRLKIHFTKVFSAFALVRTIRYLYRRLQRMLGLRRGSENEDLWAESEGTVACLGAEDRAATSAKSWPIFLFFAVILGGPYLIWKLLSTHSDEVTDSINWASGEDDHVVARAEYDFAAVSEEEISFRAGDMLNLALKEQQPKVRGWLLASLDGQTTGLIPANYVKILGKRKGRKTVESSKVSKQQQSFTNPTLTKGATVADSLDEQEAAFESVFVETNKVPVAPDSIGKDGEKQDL
Chain of UniProt Q08752 (Q08752 whole entry, looked up): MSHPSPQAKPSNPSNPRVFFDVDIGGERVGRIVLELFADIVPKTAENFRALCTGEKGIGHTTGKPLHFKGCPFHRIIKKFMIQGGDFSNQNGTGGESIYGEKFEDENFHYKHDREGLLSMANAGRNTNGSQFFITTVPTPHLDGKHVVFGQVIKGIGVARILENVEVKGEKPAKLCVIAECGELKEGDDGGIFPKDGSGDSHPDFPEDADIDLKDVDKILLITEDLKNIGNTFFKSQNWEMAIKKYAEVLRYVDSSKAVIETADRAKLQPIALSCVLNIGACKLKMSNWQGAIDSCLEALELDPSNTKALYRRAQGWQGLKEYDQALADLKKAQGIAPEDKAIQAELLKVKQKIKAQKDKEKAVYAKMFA

Target | log2 fold change (saracatinib) | log2 fold change (sotrastaurin) | log2 fold change (alvocidib) | log2 fold change (Tubastatin A) | log2 fold change [1] | log2 fold change (defactinib) | log2 fold change (rucaparib) | log2 fold change [2] | log2 fold change (encorafenib) | log2 fold change [3] | log2 fold change [4] | log2 fold change (filanesib) | log2 fold change (zotarolimus) | log2 fold change (idasanutlin) | log2 fold change (alisertib) | log2 fold change [5] | log2 fold change (gefitinib) | log2 fold change [6] | log2 fold change (lapatinib) | log2 fold change (pictilisib)
PDS5A (UniProt Q29RF7) | -0.094 | -0.62 (active) | -0.122 | -0.235 | 0.051 | -0.045 | -0.025 | 0.053 | 0.028 | 0.006 | 0.076 | -0.316 | -0.137 | -0.012 | 0.067 | 0.043 | -0.125 | -0.19 | -0.072 | -0.014
QRSL1 (UniProt Q9H0R6) | 0.033 | 0.003 | -0.103 | 0.01 | -0.023 | -0.105 | -0.047 | 0.038 | -0.017 | -0.033 | -0.01 | -0.087 | -0.028 | -0.128 | 0.022 | -0.005 | -0.007 | 0.017 | 0.003 | 0.06
PRKAG1 isoform 3 (UniProt P54619) | -0.016 | 0.04 | -0.062 | 0.01 | -0.184 | -0.081 | -0.005 | -0.026 | 0.026 | -0.014 | -0.02 | -0.036 | 0 | -0.004 | 0.022 | 0.008 | 0.002 | 0.049 | -0.055 | -0.037
PSMC5 (UniProt P62195) | -0.041 | -0.004 | 0.065 | -0.013 | -0.028 | 0.066 | 0.025 | 0.065 | 0.02 | 0.009 | -0.024 | 0.037 | -0.018 | 0 | -0.019 | -0.053 | -0.025 | -0.031 | 0.052 | -0.05
POMP (UniProt Q9Y244) | 0.075 | 0.035 | 0.046 | -0.067 | -0.035 | -0.014 | -0.013 | -0.114 | -0.071 | 0.136 | 0.175 | 0.082 | 0.012 | 0.115 | -0.153 | -0.016 | 0.076 | -0.03 | -0.022 | 0.031
PEX13 (UniProt Q92968) | -0.067 | -0.083 | 0.022 | 0.061 | -0.061 | -0.011 | -0.058 | 0.008 | 0.047 | -0.087 | 0.028 | -0.072 | -0.129 | -0.019 | -0.037 | -0.318 (active) | -0.045 | 0.115 | -0.013 | 0.009
PRKACB isoform 2 (UniProt P22694) | -0.013 | -0.119 | -0.014 | -0.035 | -0.101 | 0.004 | 0.002 | 0.018 | 0.011 | 0.022 | -0.045 | -0.098 | 0.021 | -0.01 | -0.037 | 0.124 | 0.015 | 0.03 | -0.018 | -0.018
PURA (UniProt Q00577) | 0.061 | 0.063 | 0.321 | 0.001 | 0.059 | 0.347 | 0.309 | 0.076 | 0.086 | 0.04 | -0.336 | 0.277 | -0.093 | 0.179 | -0.106 | -0.052 | -0.024 | -0.113 | 0.104 | -0.071
PGGHG (UniProt Q32M88) | 0.061 | -0.014 | 0.009 | 0.04 | -0.029 | 0.127 | 0.02 | 0.017 | -0.086 | -0.02 | -0.022 | 0.073 | 0.024 | 0.162 | -0.123 | 0.082 | -0.062 | 0.041 | -0.08 | 0.042
PSMC6 (UniProt P62333) | -0.01 | 0.015 | 0.09 | -0.025 | -0.003 | 0.079 | 0.04 | 0.009 | 0.035 | 0.026 | -0.059 | 0.083 | -0.003 | 0.005 | -0.093 | -0.024 | -0.038 | -0.057 | 0.049 | -0.054
PCGF2 (UniProt P35227) | -0.029 | 0.04 | -0.074 | 0.039 | -0.057 | -0.129 | 0.024 | 0.122 | 0.071 | 0.027 | -0.039 | 0.055 | 0.03 | -0.008 | 0.036 | 0.11 | 0.021 | 0.018 | -0.058 | -0.02
PRKAB2 (UniProt O43741) | -0.064 | -0.077 | -0.094 | 0.039 | -0.159 | -0.084 | -0.371 | -0.022 | 0.118 | -0.036 | 0.038 | -0.167 | 0.109 | 0.14 | 0.053 | -0.074 | 0.004 | 0.057 | 0.131 | 0.111
PUF60 (UniProt Q9UHX1) | 0 | -0.035 | -0.138 | 0.048 | -0.197 | -0.173 | -0.003 | -0.007 | 0.049 | -0.012 | 0.007 | 0.087 | 0.026 | 0.022 | -0.05 | -0.028 | 0.014 | 0.008 | 0.063 | 0
PCBP2 (UniProt F8VRH0) | 0.255 | -0.319 | 0.106 | 0.155 | 0.105 | 0.009 | 0.066 | -0.014 | 0.014 | 0.066 | 0.139 | 0.107 | 0.013 | 0.218 | 0.305 | -0.34 | 0.055 | -0.21 | 0.06 | -0.231
PXK (UniProt Q7Z7A4) | -0.023 | 0.004 | -0.055 | -0.033 | 0.03 | -0.025 | -0.027 | -0.007 | 0.08 | -0.048 | 0.105 | -0.005 | 0.021 | -0.035 | -0.057 | 0.069 | -0.001 | 0.015 | 0.03 | 0.127
PPID (UniProt Q08752) | -0.137 | -0.178 | -0.069 | 0.051 | 0.044 | -0.101 | 0.135 | 0.042 | 0.142 | -0.052 | 0.041 | 0 | 0.056 | -0.055 | -0.009 | 0.093 | 0.112 | -0.091 | -0.041 | 0.039
